Screens as filed in PubChem BioAssay.
ALOX12 inh: Primary qHTS assay for inhibitors of human arachidonate 12S-lipoxygenase (ALOX12): Round 2. Polyunsaturated fatty acid lipoxygenase ALOX12 (Homo sapiens), P18054. purified 12hLO, xylenol orange hydroperoxide absorbance. 1.1% of 580,000 active. AID 1671190, 2021. Potency, µM (doses to about 108 µM), for the others: at the top dose activity change, negative = inhibition, most hits filed as inhibitors; active = well fitted inhibition curve with a large enough effect; inconclusive = small, poorly fitted or top-dose-only effect, or another doubt; inactive = no such curve, though single readings can be large or run the other way; note: potency is the fitted concentration of half-maximal effect; % is set by controls: 0 for no effect and ±100 for the full control effect
Target sequence (P18054 whole entry, looked up): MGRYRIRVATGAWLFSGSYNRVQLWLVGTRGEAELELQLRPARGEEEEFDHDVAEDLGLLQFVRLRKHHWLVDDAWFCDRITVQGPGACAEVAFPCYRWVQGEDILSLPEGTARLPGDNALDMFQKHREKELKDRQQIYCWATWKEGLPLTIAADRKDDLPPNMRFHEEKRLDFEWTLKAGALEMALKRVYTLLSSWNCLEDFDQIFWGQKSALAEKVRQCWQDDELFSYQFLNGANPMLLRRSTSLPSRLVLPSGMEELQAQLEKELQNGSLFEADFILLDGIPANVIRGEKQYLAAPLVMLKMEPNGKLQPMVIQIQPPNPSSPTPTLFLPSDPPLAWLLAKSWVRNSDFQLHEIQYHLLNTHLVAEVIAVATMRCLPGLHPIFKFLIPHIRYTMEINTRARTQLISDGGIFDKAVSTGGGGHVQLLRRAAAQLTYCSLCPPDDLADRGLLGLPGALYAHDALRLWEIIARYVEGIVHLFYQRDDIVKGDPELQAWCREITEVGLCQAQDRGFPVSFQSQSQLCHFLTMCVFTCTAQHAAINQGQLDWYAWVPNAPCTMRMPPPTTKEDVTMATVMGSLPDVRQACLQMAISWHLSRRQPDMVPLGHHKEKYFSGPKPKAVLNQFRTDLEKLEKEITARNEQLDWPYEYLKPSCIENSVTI
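Purified human 12hLO (150 nM final) in 25 mM Hepes, 0.01% Triton X-100, pH 7.0 was preincubated 15 min at room temperature with compound. Then 40 uM arachidonic acid was added, 30 min. Hydroperoxide was read by Fe-XO absorbance ratio 573/405 nm.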
ClpP mod: qHTS Assay for Activators of ClpP; ATP-dependent Clp protease proteolytic subunit (Bacillus subtilis (strain 168)), P80244; purified B. subtilis ClpP, FRET peptide cleavage, 20 min; Potency, µM (titrated, usually from 57.5 µM), for the others: top-dose activity change, negative = active; 1.9% of 340,000 active; AID 651965, 2013; active = well fitted falling curve with a large enough effect; inconclusive = small, poorly fitted or top-dose-only effect; inactive = no such curve, though single readings can be large or run the other way; note: potency is the fitted concentration of half-maximal effect; the source files actives as falling curves though it sought activators and does not explain the sign; nearly all actives have a fitted effect of over 65% in size
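FRET quenching reversal measured ClpP activation: 10 microg/mL B. subtilis ClpP at pH 8 with the FRET-FV decapeptide, read at 430 nm after 320 nm excitation. The 20-min minus 0-min signal was scaled between DMSO/no-enzyme wells and ADEP (5.8 microM final).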
KCNH2 3.1 inh: qHTS for Inhibitors of KCHN2 3.1: Mutant qHTS | U2OS KCNH2 3.1, thallium flux FluxOr; hits give low values | activity change, % (tested at about 1.8 µM) | 0.95% of 340,000 active | AID 720553, 2013;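 active = maximum activity change below -70%; inconclusive = maximum activity change from -70% to -50%; inactive = maximum activity change above -50%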;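 note: thallium influx rate constant from kinetic fluorescence after stimulation buffer; % is set by controls: 0 for no effect and ±100 for the full control effect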
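Normalized rate constant (relative to positive and negative DMSO controls) derived from a 2 min kinetic fluorescence read after stimulation; U2OS cells expressing the 3.1 isoform via virus at 1.77 x 10^8 /mL.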
BCR signal inh: qHTS Assay to Find Inhibitors of Chronic Active B-Cell Receptor Signaling; ABC-DLBCL IkBa-CBG/CBR reporter, luminescence ratio, 4 h; Potency, µM (top dose mostly 46.1 µM), without a hit: at the top dose activity change, negative = inhibition, hits mostly inhibitors; 0.05% of 340,000 active; active = well fitted inhibition curve with a large enough effect in the signal ratio, with a control signal flat, not every such curve was filed as active; inconclusive = small, poorly fitted or top-dose-only effect, or effect the other way, or a change in a side signal; the % refers to the signal ratio;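 note: potency is the fitted concentration of half-maximal effect; plate controls were basal doxycycline-induced cells for no effect and cells given 10 µM MG132 for full effect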
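Cell line TMD8 (human ABC DLBCL), stably expressing tet-inducible CBG68-IkBa fusion and CBR; IMDM/0.5% FBS; cpd up to 46 uM; dox induction, 4 h, 37C/5% CO2; dual luminescence; green/red ratio; MG132 control.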
KCNH2 WT inh: qHTS for Inhibitors of KCHN2 3.1: Wildtype qHTS | 0.37% of 340,000 active | Voltage-gated inwardly rectifying potassium channel KCNH2 (Homo sapiens), Q12809 | activity change, % at 1.84 µM | U2OS, BacMam KCNH2, thallium flux FluxOr; hits give low values;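 active = maximum activity change below -70%; inconclusive = maximum activity change between -70% and -50%; inactive = maximum activity change above -50%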; note: % is set by controls: 0 for no effect and ±100 for the full control effect
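U2OS cells transduced with wild-type KCNH2 virus are loaded with FluxOr dye for 45 min, and thallium flux is measured in kinetic reads before and after stimulation buffer. Rate constants are normalized to DMSO controls.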
LDHA inh: qHTS assay for inhibitors of human lactate dehydrogenase; L-lactate dehydrogenase A chain (Homo sapiens), P00338; purified LDHA, NADH/diaphorase-resazurin fluorescence; hits give low values; activity change, % (values are at about 110 or 230 µM); 0.15% of 480,000 active; AID 1347041, 2019; in the data active = activity change below about -30%; inconclusive = mostly about -25% to -30%;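 note: plate controls were DMSO wells for no effect and wells without enzyme for full effect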
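Human LDH5 (2 nM) was incubated with 0.06 mM NADH and 0.2 mM pyruvate for 5 min at room temperature in Tris pH 7.4. Remaining NADH was coupled through diaphorase/resazurin, and resorufin fluorescence was read at 0 and 20 min.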
Active calls of the source: *; [ ] = another dose, or the depositor's remark. Compounds with a hit are over-represented: about 3% of the library has one in this group of screens.

How did CCCCCn1c(COc2ccc(C(C)(C)C)cc2)n[nH]c1=S do in these assays?
ALOX12 inh: inconclusive; LDHA inh: 4

How did COc1ccccc1-c1ccc([C@@H]2C[C@H]3[C@H](CON3C)CN2C(=O)c2ccco2)cc1 do in these assays?
ALOX12 inh: -3%; ClpP mod: -1%; KCNH2 3.1 inh: 3; KCNH2 WT inh: -4; LDHA inh: -32*

What do the screens show for `O=C1N=c2ccccc2=C1c1sc(=S)n(NC(=O)c2cccc(O)c2)c1O`?
ALOX12 inh: -30%; ClpP mod: 3%; KCNH2 3.1 inh: -18; BCR signal inh: inconclusive; KCNH2 WT inh: -5; LDHA inh: 6

Results for COC(=O)CSc1ncc(S(=O)(=O)c2ccccc2)c(=O)[nH]1 ?
ALOX12 inh: -9%; KCNH2 3.1 inh: -131*; BCR signal inh: -1%; KCNH2 WT inh: 5; LDHA inh: -6

Results for Cc1cc(C)cc(N(CC(=O)N/N=C/c2ccncc2)S(=O)(=O)c2ccccc2)c1 ?
ALOX12 inh: -18%; ClpP mod: 6.3µM*; KCNH2 3.1 inh: -49; BCR signal inh: 2%; KCNH2 WT inh: 24; LDHA inh: 4

How did Nc1c(C(=O)Nc2ccc(C(=O)O)cc2)sc2nc3c(cc12)CCCC3 do in these assays?
ALOX12 inh: 18µM*; ClpP mod: -27%; LDHA inh: 0

Results for CCc1nc(N2CCN(C(=O)c3ccccc3)CC2)c(C#N)c2c1COC(C)(C)C2 ?
ALOX12 inh: -1%; ClpP mod: 25µM*; KCNH2 3.1 inh: -11; BCR signal inh: 0%; KCNH2 WT inh: -3; LDHA inh: 6

What do the screens show for `COc1ccc(NC2CCCN(C(=O)c3ccc4nccnc4c3)C2)cc1OC` (stereo not given)?
ALOX12 inh: 0%; ClpP mod: 1%; KCNH2 3.1 inh: 7; BCR signal inh: 0%; KCNH2 WT inh: -7; LDHA inh: 16

Results for CC(C)CC(=O)N1CCN(Cc2ccncc2)CC1 ?
ALOX12 inh: inconclusive; LDHA inh: 3

Results for CCN(CC(=O)Nc1c(F)cccc1F)C(=O)c1ccc(C(F)(F)F)cc1 ?
ALOX12 inh: inactive; ClpP mod: 0%; KCNH2 3.1 inh: 13; BCR signal inh: inconclusive; KCNH2 WT inh: -11; LDHA inh: -6

Results for Cc1ccc(C)c(CN2CCC(CNC(=O)Nc3cccc(Cl)c3C)CC2)c1 ?
ALOX12 inh: 0%; KCNH2 3.1 inh: -23; BCR signal inh: 0%; KCNH2 WT inh: 7; LDHA inh: -3

How did CCN1CCN(C(c2ccccc2OC)c2nnnn2C2CCCCC2)CC1 (stereo not given) do in these assays?
ALOX12 inh: -2%; ClpP mod: -6%; KCNH2 3.1 inh: 37; BCR signal inh: -4%; KCNH2 WT inh: 6; LDHA inh: -3

What do the screens show for `CC(C)c1ccc(OCc2ccc(C(=O)N3CCN(c4ccccn4)CC3)cc2)cc1`?
ALOX12 inh: -9%; ClpP mod: -7%; KCNH2 3.1 inh: -72*; BCR signal inh: inconclusive; KCNH2 WT inh: -15; LDHA inh: 0

Results for Cc1ccsc1C(=O)N1CCC2(CC1)NC(=O)N(c1cccc(F)c1)N2 ?
ALOX12 inh: 2.8µM*

Results for CC(=O)Nc1ccc(NCC(O)COc2ccccc2)cc1 (stereo not given) ?
ALOX12 inh: inconclusive; ClpP mod: -2%; KCNH2 3.1 inh: -9; BCR signal inh: -4%; KCNH2 WT inh: -1; LDHA inh: 14

What do the screens show for `Nc1cccc(OCC2CCCO2)c1` (stereo not given)?
ALOX12 inh: 7.1µM*; LDHA inh: 7

What do the screens show for `Cc1ccc(/C=N/Nc2ccc3ccccc3n2)s1`?
ALOX12 inh: inconclusive; LDHA inh: -11

What do the screens show for `CN1/C(=C\C(=O)COC(=O)c2ccc(O)c(O)c2)C(C)(C)c2ccccc21`?
ALOX12 inh: 10µM*; KCNH2 3.1 inh: 3; BCR signal inh: inconclusive; KCNH2 WT inh: -6; LDHA inh: 18

What do the screens show for `CCc1ccc(-c2csc(/C(C#N)=C/Nc3ccccc3C(C)C)n2)cc1`?
ALOX12 inh: inconclusive; LDHA inh: 0

What do the screens show for `COCCN1Cc2[nH]nc(-c3ccc(OC)c(OC)c3)c2CC1=O`?
ALOX12 inh: 10%[176 µM]

What do the screens show for `CS(=O)(=O)N1CCc2cc(C(=O)c3cc4cc(Br)ccc4o3)ccc21`?
ALOX12 inh: inconclusive; LDHA inh: 2

What do the screens show for `COc1cc2c(=O)n(CC3CCCO3)c(=O)n(CC(=O)Nc3cccc(Cl)c3)c2cc1OC` (stereo not given)?
ALOX12 inh: 0%; ClpP mod: 32µM*; KCNH2 3.1 inh: -9; BCR signal inh: inconclusive; KCNH2 WT inh: 10; LDHA inh: -5

What do the screens show for `O=C(c1cccc(C(F)(F)F)c1)C1CCCN(Cc2cccn2-c2ncccn2)C1` (stereo not given)?
ALOX12 inh: -3%; ClpP mod: 0%; KCNH2 3.1 inh: -9; BCR signal inh: -27%; KCNH2 WT inh: -72*; LDHA inh: 0

What do the screens show for `Cc1ccc(-c2noc(-c3cc4cccc(O)c4oc3=O)n2)cc1`?
ALOX12 inh: inconclusive; LDHA inh: 26

What do the screens show for `COc1cc(OC)c(OC)cc1CNC1CCCCCC1`?
ALOX12 inh: inconclusive; ClpP mod: -1%; KCNH2 3.1 inh: 7; BCR signal inh: 10%; KCNH2 WT inh: 10; LDHA inh: -11

Results for Cc1ccn(C(=O)C2CCN(C(=O)c3ccc(F)cc3)CC2)c(=NC2CCCCC2)c1 ?
ALOX12 inh: 0%; LDHA inh: -8

Results for O=C(Nc1ccc2nc(-c3ccccc3)[nH]c2c1)c1ccco1 ?
ALOX12 inh: 0%; ClpP mod: 28µM*; KCNH2 3.1 inh: 5; BCR signal inh: inconclusive; KCNH2 WT inh: -8; LDHA inh: 0

Results for Cc1cc2nc(COC(=O)c3ccc(NC(=O)c4ccc(F)cc4)cc3)cc(=O)n2o1 ?
ALOX12 inh: inconclusive; LDHA inh: -2

What do the screens show for `C#CCOc1c(Cl)cc(/C=C2/C(=O)ON=C2C)cc1OCC`?
ALOX12 inh: 45µM*; ClpP mod: -2%; KCNH2 3.1 inh: 5; BCR signal inh: 1%; KCNH2 WT inh: 1; LDHA inh: -2
